Bioassay records from PubChem.
DAX1 inh-1: inhibits human nuclear receptor DAX1; P51843; HEK293 Gal4-DAX1 luciferase reporter, luminescence; inhibition, % at 6.75 µM; 340,000 tested, 0.99% active;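 active = inhibition above the mean over all tested compounds plus 3 SD, cut at about 4.2% in these data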;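 note: 0% = DAX1-transfected cells with DMSO and 100% = empty-vector control cells with DMSO; inhibition shows as a rise in luminescence from relieved DAX1 repression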
Target sequence (P51843 207-470 limits assumed): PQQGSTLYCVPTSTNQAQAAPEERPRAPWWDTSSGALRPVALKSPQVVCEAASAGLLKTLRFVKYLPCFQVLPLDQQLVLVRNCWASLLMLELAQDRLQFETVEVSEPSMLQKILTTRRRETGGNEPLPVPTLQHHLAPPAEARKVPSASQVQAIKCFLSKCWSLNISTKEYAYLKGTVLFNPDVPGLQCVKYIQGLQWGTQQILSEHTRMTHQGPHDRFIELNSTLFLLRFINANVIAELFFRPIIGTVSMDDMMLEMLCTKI
ssDAF12 agonist: activates DAF-12 receptor from parasite S. stercoralis. HEK293 ssDAF-12/GRIP1 lit1-tk-luc reporter, luminescence; % of 3 µM dafachronic acid response. 370,000 tested, 1% active. activation, % at 6.8 µM. AID 652126;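 active = activation above the mean over all tested compounds plus 3 SD, cut at about 0.9% in these data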;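 note: 0% = DMSO-only wells and 100% = 3 µM delta7-dafachronic acid wells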
hgDAF-12 ag: hgDAF-12 agonism, primary luciferase screen | HEK293 GAL4-hgDAF12 UAS-luciferase reporter, agonist luminescence; normalized to butyrate control | activation, % at 6.8 µM | 370,000 tested, 1.8% active | AID 687014;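 active = activation above a cutoff set at the mean of all screened compounds plus 3 SD, cut at about 10% in these data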;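 note: 0% = DMSO wells and 100% = sodium butyrate wells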
DAX1 inh-2: blocks DAX1 repression of SF-1 activated StAR promoter. 370,000 tested, 1.1% active. HEK293T StAR-luciferase reporter, SF-1/DAX-1 repression relief. inhibition, % at 6.8 µM;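 active = inhibition above the mean over all tested compounds plus 3 SD, cut at about 3.6% in these data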;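 note: 0% = DAX-1 cells with DMSO and 100% = cells lacking DAX-1 with DMSO; higher inhibition means more luminescence from relief of DAX-1 repression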
hcDAF-12 act: activates DAF-12 receptor from parasite H. contortus | HEK293 hcDAF-12 lit1-tk-luc reporter, luminescence; 0% DMSO, 100% Δ7-dafachronic acid | activation, % at 6.8 µM | 370,000 tested, 1.4% active | AID 652067;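 active = activation above the mean of all tested compounds plus 3 SD, cut at about 5.5% in these data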;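 note: 100% = response to 3 µM Δ7-dafachronic acid high control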
AHR act: activators of human aryl hydrocarbon receptor; AHR-responsive luciferase reporter cells, luminescence; activation, % at 5 µM; AID 2796; P35869; 320,000 tested, 2.5% active; in the data active = activation above about 47%;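 note: 0% = vehicle wells and 100% = reference agonist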
LXR ag: LXR-beta agonism as hcDAF-12 counter-screen; shares compounds with hcDAF-12 act; HEK293 Gal4-LXR tk-luc reporter, luminescence, 24 h; normalized: DMSO 0%, positive control 100%; activation, % at 6.8 µM; 3,400 tested, under 10 active;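 active = mean percent activation of the reporter above a cutoff set as the average over tested compounds plus their standard deviation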
Target sequence (P55055 whole entry, looked up, the tested form may be a part): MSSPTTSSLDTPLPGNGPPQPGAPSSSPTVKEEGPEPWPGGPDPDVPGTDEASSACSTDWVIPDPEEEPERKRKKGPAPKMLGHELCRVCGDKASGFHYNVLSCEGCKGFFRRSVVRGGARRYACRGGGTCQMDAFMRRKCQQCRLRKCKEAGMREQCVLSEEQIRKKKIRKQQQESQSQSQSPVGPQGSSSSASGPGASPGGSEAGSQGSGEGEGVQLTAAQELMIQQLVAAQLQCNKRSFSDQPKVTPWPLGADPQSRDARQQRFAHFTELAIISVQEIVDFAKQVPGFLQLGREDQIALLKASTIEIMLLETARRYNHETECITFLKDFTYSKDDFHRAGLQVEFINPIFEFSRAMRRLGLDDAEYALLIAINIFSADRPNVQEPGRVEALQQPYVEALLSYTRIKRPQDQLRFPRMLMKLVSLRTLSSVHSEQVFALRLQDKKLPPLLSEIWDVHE
hcDAF12 conf: hcDAF-12 agonism, confirmation assay; shares compounds with hcDAF-12 act; HEK293 hcDAF-12 lit1-tk-luc reporter, luminescence; % of Δ7-dafachronic acid response; activation, % at 6.8 µM; 3,400 tested, 61% active;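 active = mean activation across triplicate tests above the threshold derived from the earlier primary screen, cut at about 5.5% in these data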;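 note: 0% = DMSO only wells and 100% = 3 µM Δ7-dafachronic acid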
Numbers without * were called inactive; nt = no result shown. Rows were chosen to be rich in hits. Some 5.7% of all compounds tested hit in one or more screens of this group.

SMILES	DAX1 inh-1	ssDAF12 agonist	hgDAF-12 ag	DAX1 inh-2	hcDAF-12 act	AHR act	LXR ag	hcDAF12 conf
COc1cccc(CNC(=O)CN2C(=O)CSc3ccc(S(=O)(=O)N4CCOCC4)cc32)c1	0.6	-0.8	0.1	-0.2	-3.3	3.6	nt	nt
COC(=O)N1C[C@H](OCc2cn(-c3ccc(OC)cc3)nn2)[C@H]2C[C@@H]1c1ccccc1O2	nt	-1.1	-3.7	-1.0	0.0	nt	nt	nt
Cc1cnc(NC(=O)C2COc3ccccc3O2)s1 (stereo not drawn)	-3.1	-0.7	3.9	1.0	9.2*	4.0	1.1	7.2*
CN(C)c1ccc(-c2cc3ccccc3c(=O)o2)cc1	2.3	1.7*	19.9*	3.0	9.5*	0.3	2.1	16.2*
COC(=O)c1ccc(CN2CCN(C(C)C)C(CCO)C2)cc1 (stereo not drawn)	2.4	-1.3	1.9	0.1	-0.2	-1.4	nt	nt
Clc1ccc(-c2cnnc(-c3ccccn3)n2)cc1	2.7	0.0	8.5	1.1	0.8	-3.0	nt	nt
COc1ccccc1NC(=O)CN(Cc1ccco1)C(=O)c1cc2ccccc2o1	-0.3	nt	nt	nt	nt	21.1	nt	nt
COc1ccc2nc(C)cc(Nc3ccc(N4CCN(C)CC4)cc3)c2c1	-0.8	0.9*	4.7	0.0	12.5*	16.2	1.0	11.9*
COC(=O)/C=c1/sc2nc3ccccc3n2c1=O	0.6	-0.3	-0.2	0.5	0.8	1.1	nt	nt
Cc1cc2nc(-c3ccccc3)c(CC3CCCCC3)n2c(C)c1Br	nt	0.9*	3.8	3.5	6.9*	nt	-0.2	2.9
O=C(Nc1cccc2cccnc12)c1ccc(Cl)cc1	1.3	1.2*	3.4	1.0	6.7*	nt	0.2	7.6*
Cc1cc(O)ccc1N/C=C(\C#N)c1nc2ccccc2o1	-0.3	0.3	0.4	0.6	8.8*	54.4*	-0.2	2.8
CCOC(=O)N1CCN(C(=O)C[C@H]2C[C@@]3(C(=O)OC)C(=C[C@H](C(C)(C)C)O[C@@H]3C)N(CCC3=CCCCC3)C2=O)CC1	nt	-1.0	-0.1	0.0	-1.1	nt	nt	nt
Cc1cc(N)n(-c2nc3ccccc3s2)n1	5.2*	1.9*	11.4*	3.6*	7.8*	18.6	1.2	9.6*
CC1CCCCN1C(=O)CSCC(=O)Nc1nc(-c2cccs2)cs1 (stereo not drawn)	1.1	-0.2	6.8	0.6	6.6*	13.9	-0.2	2.0
COc1ccc(Cl)cc1S(=O)(=O)N1CCN=C1C	1.1	1.6*	-1.3	0.6	12.2*	4.7	-0.2	2.4
CCOc1ccccc1C(=O)Nc1ccc(NC(=O)c2ccccc2)cc1	0.7	-0.6	-1.5	-0.3	-1.4	1.8	nt	nt
O=C(CN1C(=O)C2C3C=CC(C4CC34)C2C1=O)Nc1cnc2ccccc2c1 (stereo not drawn)	2.5	0.0	0.7	-0.3	7.5*	12.8	-0.3	2.0
Cc1cc(C)n(-c2ncnc3sc4c(c23)CCCC4)n1	0.7	-0.3	-0.1	1.2	7.4*	8.2	-0.4	1.8
C[C@@H]1CN([C@@H](C)CO)C(=O)c2cc(Br)cnc2O[C@@H]1CN(C)Cc1ccccn1	nt	-0.9	-0.4	-0.2	0.6	nt	nt	nt
O=C(O)c1cccnc1SCc1cccc(Cl)c1	0.5	-0.5	-2.7	-0.2	-0.7	2.4	nt	nt
CCCCCN1C(=O)/C(=C/c2c(N3CCc4ccccc4C3)nc3ccccn3c2=O)SC1=S	6.0*	0.1	6.3	1.7	6.8*	33.4	-0.1	5.3
Cc1nc2ccc([N+](=O)[O-])cc2c(=O)n1Cc1ccc(F)cc1	-1.5	-0.7	-2.7	-0.6	-1.3	2.7	nt	nt
CCOC(=O)c1c(C)[nH]c(C(=O)OC(C)C(=O)NC2(C#N)CCCCC2)c1C (stereo not drawn)	0.3	-1.4	1.2	-0.6	-0.5	nt	nt	nt
Cc1ccc(S(=O)(=O)Nc2c(C(=O)O)[nH]c3ccccc23)c(C)c1	2.3	1.1*	4.8	-0.1	6.7*	29.2	-0.2	2.2
SMILES	DAX1 inh-1	ssDAF12 agonist	hgDAF-12 ag	DAX1 inh-2	hcDAF-12 act	AHR act	LXR ag	hcDAF12 conf
O=C1c2cccc(NCCNCCO)c2C(=O)c2cccc(NCCNCCO)c21	-0.8	0.7	-0.5	-5.5	8.9*	nt	2.4	14.5*
O=C(Nc1ccc(Br)cc1)Nc1ccccc1Cl	-1.3	-0.3	9.4	-0.1	7.7*	21.6	0.5	4.0
CCC(C)C(=O)OCC1(c2ccc(C)cc2OC(=O)C(C)C)CO1 (stereo not drawn)	1.4	-1.2	2.2	0.9	-1.7	2.4	nt	nt
C/C(=N\NC(=O)c1n[nH]c2c1CCC2)c1ccco1	nt	0.0	7.6	0.7	11.0*	15.3	1.2	5.0
COC(=O)c1cc2c(c3c4cc(OC)ccc4n(S(=O)(=O)c4cccc(C)c4)c13)C(=O)N(Cc1ccccc1OC)C2	nt	-1.3	-1.3	-0.1	-1.2	nt	nt	nt
CCC1CCC(N2CCN(c3cccc(OC)c3)CC2)CC1 (stereo not drawn)	-0.3	0.2	9.7	0.6	8.1*	nt	0.0	1.2
Cc1nn(-c2ccc(Br)cc2)c(=O)c2ccccc12	2.3	1.7*	10.7*	1.5	11.1*	56.9*	0.6	10.9*
CC[C@]12c3[nH]c4ccccc4c3CCN1C(=O)C(CC(=O)NCCC1=CCCCC1)C[C@@H]2C(=O)N1CCN(C(=O)C2CC2)CC1 (stereo partly drawn)	-0.6	-1.1	0.5	1.3	0.1	-0.9	nt	nt
Cc1ccc(C(=O)Nc2cccc3cccnc23)cc1C	0.9	0.6	5.1	0.1	9.7*	43.3	0.6	8.8*
Cc1cc(C)c2nc(/N=C(\N)NC(=O)c3ccccc3)nc(C)c2c1	2.5	-0.2	4.9	1.5	6.9*	24.9	-0.3	1.9
Cc1ccc(NC(=O)n2ncc3c(C)cccc32)cc1F	2.9	1.1*	9.4	2.3	10.7*	-0.1	0.9	9.0*
Cc1noc(C)c1S(=O)(=O)N(C)C[C@H]1Oc2c(NC(=O)NC(C)C)cccc2C(=O)N([C@H](C)CO)C[C@@H]1C	0.9	-1.4	-1.9	0.1	-1.6	-1.5	nt	nt
Cc1ccc(NCC(=O)N/N=C/c2cc3ccccc3nc2Cl)cc1	1.3	2.0*	13.5*	1.3	7.6*	60.2*	0.1	5.6*
COc1cc(C(=O)C(=O)c2ccc(OC)c(OC)c2)ccc1O	1.6	-1.1	4.5	1.2	-0.8	nt	nt	nt
CC1(C(=O)NS(=O)(=O)Cc2cccc(Cl)c2)CCN1C(=O)c1ccc(C2CCCCC2)cc1 (stereo not drawn)	nt	-1.0	-1.0	-0.3	-1.0	nt	nt	nt
CN1CCN(CCCCOc2ccc(Br)cc2)CC1	0.5	-1.9	-1.1	-0.3	-0.8	-0.1	nt	nt
COC(=O)c1ccccc1NC(=S)NC(=O)c1ccccc1	0.5	-0.9	2.6	1.9	-1.6	3.7	nt	nt
CCOC(=O)N1CCN(Cc2nc3cc(NC(=O)c4ccco4)ccc3n2C)CC1	0.5	-1.3	-0.3	-0.2	2.1	5.9	nt	nt
O=C(N[C@@H](Cc1ccccc1)C(=O)NCP(=O)(O)OC(Cc1ccccc1)C(=O)O)OCc1ccccc1 (stereo partly drawn)	nt	-1.9	0.2	nt	0.9	nt	nt	nt
O=C(N/N=C/c1c(Cl)[nH]c2ccccc12)c1ccc2c(c1)OCCO2	nt	1.3*	8.2	0.5	9.1*	28.2	0.4	9.1*
Cc1cccc(N2C(=O)CC(SC(=Nc3ccccc3)Nc3ccccc3)C2=O)c1 (stereo not drawn)	0.8	-1.1	-0.6	0.2	1.3	5.4	nt	nt
